Sampled rows, rich in hits. Any-hit rate of the full collection: about 4.3%.
GLP-1R inv ag: GLP-1 receptor (human) inverse agonism; P43220; HEK293 GLP-1R CRE-luciferase, luminescence, 24 h; GLP-1R form is constitutively active; Potency, µM (series often up to 38.3 µM), without a hit: top-dose activity change, negative = inhibition, hits mostly inhibitors; 1.6% of 410,000 active; AID 624417; further: potency means the concentration at half of the fitted maximal effect; on the % scale 0 is the no-effect control and ±100 the full control effect; nearly all actives have a fitted effect of over 55% in size
Target sequence (P43220 whole entry, looked up): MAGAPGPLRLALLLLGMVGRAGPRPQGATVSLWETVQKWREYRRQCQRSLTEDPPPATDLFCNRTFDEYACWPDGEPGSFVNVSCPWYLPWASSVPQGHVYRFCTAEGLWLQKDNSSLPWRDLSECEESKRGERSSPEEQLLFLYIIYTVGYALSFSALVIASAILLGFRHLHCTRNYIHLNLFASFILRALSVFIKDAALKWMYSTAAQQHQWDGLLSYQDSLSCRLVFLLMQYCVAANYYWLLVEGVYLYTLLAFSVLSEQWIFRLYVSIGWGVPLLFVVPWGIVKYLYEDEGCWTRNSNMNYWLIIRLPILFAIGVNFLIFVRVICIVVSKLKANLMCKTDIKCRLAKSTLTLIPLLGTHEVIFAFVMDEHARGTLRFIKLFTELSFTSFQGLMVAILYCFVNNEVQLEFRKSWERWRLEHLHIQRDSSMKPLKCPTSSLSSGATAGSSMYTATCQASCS
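Assay principle: reduced luminescence from a cAMP-responsive reporter in HEK293 cells co-expressing a constitutively active GLP-1R. Conditions: 24 hr compound incubation, 37 deg C, 5% CO2.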
DRD3 agonist: D3 dopamine receptor (human) agonism. P35462. D3R DiscoveRx beta-arrestin cells, luminescence, 90 min. max activation, %. 0.58% of 410,000 active. AID 652048; in the data active means max activation above about 30%; further: 0% is about no effect
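Agonist mode: compounds and dopamine controls were applied to plated cells for 90 min at 37 degrees C after an overnight attachment at 1500 cells/well. Luminescent read-out followed 30 - 60 minutes at room temperature with DiscoveRx detection reagent.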
D3 antag: antagonists of human D3 dopamine receptor | P35462 | D3R cells, DiscoveRx beta-arrestin luminescence, antagonist mode; active compounds read low | max response, negative = inhibition, % | 2.5% of 360,000 active | AID 652054; in the data active means max response below about -50%; inconclusive means no clear call, values can overlap the other calls; further: on the % scale 0 is the no-effect control and ±100 the full control effect
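Cells plated overnight at 1500 cells/well, then exposed to library compounds with dopamine controls for 90 minutes at 37 degrees C. DiscoveRx reagent added for 30–60 minutes at room temperature; luminescence read, quantitative HTS format.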
GLP1R ag: GLP-1 receptor (human) agonism; HEK293 GLP-1R CRE-luciferase, luminescence, 4-6 h; cells express a hypersensitive GLP-1R form; Potency, µM (highest dose often 45.6 µM), inactives show at the top dose activation, actives largely listed as activators; 0.007% of 380,000 active; further: potency means the concentration at half of the fitted maximal effect; % of control where 0% means no effect
Numbers without * were called inactive; ? = inconclusive; . = not tested or not shown; ! = repeats disagree. Unless noted, the call rests on the fitted dose curve; in most records, active means well fitted curve in the direction sought with a large enough effect; inconclusive means small, poorly fitted or top-dose-only effect, or another doubt; inactive means no such curve, though single readings can be large; an effect the other way counts as inactive or inconclusive.

SMILES	GLP-1R inv ag	DRD3 agonist	D3 antag	GLP1R ag
CCOC(=O)N1CCN(C(=O)c2ccc(-n3c(=S)[nH]c4ccccc4c3=O)cc2)CC1	18%	42*	13	-5%
O=C(/C=C/c1cccc(F)c1)NC1CCN(Cc2ccccc2)CC1	-46%	-9	?	7%
Cc1cccc(CS(=O)(=O)CC2Nc3ccc(C(=O)NCc4ccccc4)cc3NC2=O)c1 (centres undefined)	-21%	5	.	.
Cn1c(/C(C#N)=C(\O)c2ccc([N+](=O)[O-])cc2)nc2ccccc21	4%	-5	-23	-5%
CCCC1=Nc2cc(C(=O)NCc3ccccc3)ccc2Sc2ccccc21	4µM*	-13	.	.
Cc1ccc(-n2cc(-c3ccccc3)c3c(NC4CCCC4)ncnc32)cc1	2.5µM*	7	.	.
CC1=C(C(=O)NC(C)c2ccccc2)C2(CCC(C)CC2)OC1=O (centres undefined)	-17%	4	-3	9%
NC(=O)c1ccc(CN2CCc3ccccc3C2)cc1	5%	-22	-82*	-9%
Cc1ccc(SC[C@H](C)CN2CC[C@H](C)CCC2=O)cc1	?	7	9	3%
COc1ccc(C(=O)C(CCC(CNC(C)(C)C)C(=O)c2ccc(OC)cc2)CNC(C)(C)C)cc1 (centres undefined)	?	-17	-55*	-7%
CCc1nc2c(OCc3ccc(C(F)(F)F)cc3)cccn2c1N(C)C(=O)C1CC1	14µM*	1	15	-7%
O=C(c1ccccc1)N1N=C(c2ccccc2)CC1c1ccccc1O (centres undefined)	11µM*	5	12	7%
COc1cccc(C(O)c2nc(-c3ccccc3C)cs2)c1 (centres undefined)	?	5	-8	13%
O=C(Nc1cccc([N+](=O)[O-])c1)NC1CCCCCCC1	10µM*	-5	5	4%
COc1ccc(NC2=NC(=S)N(c3ccccc3C)C23CCCCC3)cc1	7.9µM*	-6	0	-7%
COC(=O)C1=CC(C(=O)c2cccs2)=NN(c2ccc(OC)cc2)C1C(=O)OC (centres undefined)	?	-8	-56*	17%
CCc1ccc(-c2n[nH]nc2C2=CC(=O)C[C@H](c3ccc(F)cc3)C2)cc1	8.9µM*	5	-12	-5%
CCOc1ccc2nc(SCC(=O)N3c4ccccc4Sc4ccccc43)sc2c1	14%	6	5	-7%
COc1ccc(C(CNC(=O)c2ccc(C)c(S(=O)(=O)N3CCOCC3)c2)N2CCCC2)cc1 (centres undefined)	2%	-19	-71*	10%
O=C(CCN1C(=O)NC2(CCCC2)C1=O)Nc1ccc(Sc2ccc(Br)cc2)cc1	11µM*	0	-4	4%
Cc1cc(C)c(NC(=O)CCn2c(=O)c3cccn3c3cccnc32)c(C)c1	5%	4	.	.
CCOc1ccc(-n2c(SCC(=O)N3CCOCC3)nc3c([nH]c4ccccc43)c2=O)cc1	-7%	-12	.	0%
COc1ccc(CCNC(=O)c2cc(-c3cccs3)on2)cc1OC	66%	36*	14	4%
CC(C)Cn1c(N)c(C(=O)COC(=O)c2cc(-c3ccccc3)nc3ccccc23)c(=O)n(C)c1=O	13%	-3	15	-5%
Cc1ccc(-c2nc3sccn3c2Nc2ccc(C)c(C)c2)cc1	-16%	7	.	.
SMILES	GLP-1R inv ag	DRD3 agonist	D3 antag	GLP1R ag
CCOc1ccc(CN2C(=O)c3ccccc3C2C(=O)NC(C)CC)cc1OC (centres undefined)	22%	0	-63*	8%
CC1Sc2ccc(C#N)cc2N(Cc2cccc(C(F)(F)F)c2)C1=O (centres undefined)	-1%	-1	-51*	4%
ON=C1c2cc(OCCN3CCCCC3)ccc2-c2ccc(OCCN3CCCCC3)cc21	13µM*	-26	?	-22%
COc1cccc(NC(=O)Nc2cccc(-c3cn4cccnc4n3)c2)c1	3%	0	.	-3%
CCOC(=O)C1(C)CCCN(C(=O)c2ccc(-c3ccccc3)cc2)C1 (centres undefined)	-10%	-5	-1	8%
COc1ccc(Cn2c(O)c(C=Nc3ccc(O)cc3)c3ccccc3c2=O)cc1	8.9µM*	-22	-78*	0%
CCN(CC)CCCN(Cc1cc2cc(OC)ccc2[nH]c1=O)C(=O)Nc1ccccc1	?	-5	-2	23%
Cc1ccc(C(=O)CCC(=O)OCc2nnc(-c3ccccc3)o2)cc1	15%	3	-60*	2%
COc1ccccc1NC(=O)CC1S/C(=N/N=C2\CCCc3ccccc32)NC1=O (centres undefined)	?	-11	8	10%
O=C(CCC(=O)N(CC(=O)NC1CCCCC1)CC1CCCO1)Nc1nccs1 (centres undefined)	2%	15	21	-4%
CCOc1ccc(N2CC(NC(=O)/C=C\c3ccc4c(c3)OCO4)CC2=O)cc1 (centres undefined)	5%	4	.	.
CCN(CC)CCNC(=O)C1CCN(S(=O)(=O)c2c(C)noc2/C=C/c2ccccc2F)CC1	3.2µM*!	-4	-12	21%
O=C(O)CN1C2=NCCCN2c2ccccc21	13%	-2	-17	1%
COc1ccc(Nc2nnc(SC(C(=O)Nc3cc(C)ccc3C)c3ccccc3)s2)cc1 (centres undefined)	-11%	-2	10	?
Cc1cc(N/N=C/c2ccc(O)cc2O)nc(-n2nc(C)cc2C)n1	?	-28	-122*	6%
COc1ccccc1NC(=O)COC(=O)c1[nH]c(=O)[nH]c(=O)c1N	3%	-10	?	-1%
O=C(C1COc2ccccc2O1)N1CCN(Cc2ccc(Br)cc2F)CC1 (centres undefined)	11µM*	-1	-1	7%
Cc1ccc(C(c2nnnn2C(C)(C)C)N2CCN(C3CCCC3)CC2)cc1 (centres undefined)	7%	-16	-92*	1%
COC(C[C@@H]1O[C@H]1C(=O)COCc1ccccc1)OC	6%	-15	-27	6%
Fc1ccccc1N1CCN(C(c2cccs2)c2nnnn2CCc2ccccc2)CC1 (centres undefined)	?	4	8	-2%
CC(C)Cn1cnc2c(c(-c3ccccc3)c(-c3ccccc3)n2Cc2ccco2)c1=N	3.2µM*	-2	-62*	-7%
COc1ccccc1CN(C)CC(=O)Nc1cccc(S(=O)(=O)N2CCCC2)c1	?	-12	?	-3%
O=C(CSc1nnc(Cc2cccs2)n1CCc1ccccc1)N1CCCc2ccccc21	10µM*	-12	27	-8%
CC(C)(C)c1ccc(O)c(N=Cc2cc3c(cc2[N+](=O)[O-])OCO3)c1	-21%	8	-7	0%
Cc1ccccc1C(=O)Nc1nc2nc(C)c(C)c(=O)n2[nH]1	5%	-14	.	.
CC(=O)c1cc2cccc(OC3(C)CCN(Cc4ccc5ccccc5c4)C3)c2o1 (centres undefined)	?	-16	-70*	-3%
COc1ccc2c(c1)c1c(c(=O)n(-c3ccc(F)c(Cl)c3)c(=O)n1CC(=O)N1CCCC1)n2C	6%	0	.	0%
COc1ccc(C(=O)NC(=S)NNC(=O)Cc2cccs2)cc1	0%	1	-67*	-8%
CCOC(=O)C(=CNc1ccc(-c2ccco2)c(Cl)c1)C(=O)OCC	0%	38*	110	1%
Cn1c(C(=O)NCCCN2CCc3ccccc3C2)cc2c(=O)n(C)c3ccccc3c21	-19%	-16	-70*	-3%

Source: PubChem BioAssay
